Here are results for 44 compounds from paper PMC4336329 (PLoS ONE, 2015).

In all, about 310,000 compounds went through this assay and about 14,000 (4.5%) showed an effect of 50% or more. The effect is printed as a negative number. The sample holds strong results, similar compounds and a random draw of the others, so the mix is not that of the screen.
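Note: peak tail current of the secondary pulse compared with the same well before compound.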

The assay deals with human ether-à-go-go-related gene (hERG) potassium channel (human, UniProt Q12809). Description: primary screen, population patch clamp on CHO cells stably expressing hERG; higher = less effect of the substance.
Sequence of human ether-à-go-go-related gene (hERG) potassium channel (Q12809 whole entry, looked up): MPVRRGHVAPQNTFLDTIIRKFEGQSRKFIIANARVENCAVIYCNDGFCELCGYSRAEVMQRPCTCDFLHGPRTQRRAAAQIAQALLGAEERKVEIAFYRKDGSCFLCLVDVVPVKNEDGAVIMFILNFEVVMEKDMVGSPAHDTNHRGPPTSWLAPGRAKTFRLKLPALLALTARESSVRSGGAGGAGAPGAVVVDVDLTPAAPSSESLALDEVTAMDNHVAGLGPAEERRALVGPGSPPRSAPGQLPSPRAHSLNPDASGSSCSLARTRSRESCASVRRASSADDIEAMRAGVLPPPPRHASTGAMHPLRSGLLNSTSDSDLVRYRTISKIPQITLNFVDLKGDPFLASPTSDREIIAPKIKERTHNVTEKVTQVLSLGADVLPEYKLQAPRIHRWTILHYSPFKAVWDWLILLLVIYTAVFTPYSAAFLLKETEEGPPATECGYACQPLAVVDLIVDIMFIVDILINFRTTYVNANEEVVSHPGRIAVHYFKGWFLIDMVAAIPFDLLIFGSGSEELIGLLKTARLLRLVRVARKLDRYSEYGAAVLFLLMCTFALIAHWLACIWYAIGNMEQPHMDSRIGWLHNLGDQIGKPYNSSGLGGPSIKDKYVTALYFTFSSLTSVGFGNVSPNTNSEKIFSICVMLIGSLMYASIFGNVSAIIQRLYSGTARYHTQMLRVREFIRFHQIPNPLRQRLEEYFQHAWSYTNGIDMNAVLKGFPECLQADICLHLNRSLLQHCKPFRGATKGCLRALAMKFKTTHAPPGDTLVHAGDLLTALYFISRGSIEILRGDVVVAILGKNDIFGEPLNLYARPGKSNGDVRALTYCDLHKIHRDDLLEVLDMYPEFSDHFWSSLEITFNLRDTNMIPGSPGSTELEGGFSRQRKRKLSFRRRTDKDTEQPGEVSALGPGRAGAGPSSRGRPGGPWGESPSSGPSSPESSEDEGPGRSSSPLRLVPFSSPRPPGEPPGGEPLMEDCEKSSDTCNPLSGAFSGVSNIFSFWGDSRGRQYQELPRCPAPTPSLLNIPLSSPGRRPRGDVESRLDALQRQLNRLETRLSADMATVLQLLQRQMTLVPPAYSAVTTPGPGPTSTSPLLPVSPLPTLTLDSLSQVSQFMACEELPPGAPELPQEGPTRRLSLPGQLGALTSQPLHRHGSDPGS
`CCCOC(=O)c1cccc(NC(=O)c2cccnc2)c1`: the “hERG current change (%, negative = inhibition) at 10uM” value is reported as -39.7%. Then `O=C(O)C(=O)O.O=C(c1ccco1)N1CCN(Cc2cccc([N+](=O)[O-])c2)CC1`, with -20.3%; and `COc1ccc(/C=N/NC(=O)CC(=O)NC2CCCCC2)cc1`, with 5.89%; and `O=C(c1ccc([N+](=O)[O-])cc1)N1CCN(c2cccc3[nH]ccc23)CC1`, with -72.7%.

On to `CC1CCN(c2c(NCC3CCC(C(=O)N4CCCC(C)C4)CC3)c(=O)c2=O)CC1` (centres unmarked), for which the “hERG current change (%, negative = inhibition) at 10uM” value amounted to 2.75%. The result for `COc1ccc(C(=O)O)cc1S(=O)(=O)Nc1cccc(C)c1` reads -18.9%; that for `CC1CCN(c2nnc(-c3cccs3)c3ccccc23)CC1`, -41.6%.

For `COc1ccc(OC)c(CN2CCN(S(=O)(=O)c3ccc(NC(C)=O)cc3)CC2)c1.O=C(O)C(=O)O`, the “hERG current change (%, negative = inhibition) at 10uM” value was determined as -3.01%. The result for `CCN(CC)CCNC(=O)c1cn(CC)c2ccc(S(=O)(=O)N(C)C3CCCCC3)cc2c1=O` reads -67.2%; that for `CC(=O)c1ccc(O)c(CSC2=NCCS2)c1`, 19.8%; that for `O=C(C1CCCN1S(=O)(=O)c1cccc2cccnc12)N1CCc2ccccc21` (centres unmarked), -31.7%. The result for `CC(OC(=O)c1cccc(S(=O)(=O)Nc2ccccc2F)c1)C(=O)NCc1ccc2c(c1)OCO2` (centres unmarked) reads 12.8%; that for `CSc1ccc(CNCC2CCCO2)cc1.Cl` (centres unmarked), 2.99%; that for `CCN(c1ccc(NS(=O)(=O)c2cc(Cl)ccc2Cl)cc1)C(C)C`, -0.282%. Then `COc1cccc(CN2CCN(C(=O)c3cc(-c4cccnc4)nc4ccc(C)cc34)CC2)c1`, with -12.7%; and `Nc1ccc(NC(=O)c2ccco2)c(Cl)c1`, with 12.9%; and `CCOC(=O)N1CCN(C(=O)CSCC(=O)Nc2nc(-c3ccccc3)cs2)CC1`, with -50.5%. Take `Cc1cc(C(=O)NNC(=O)c2cccc([N+](=O)[O-])c2)n[nH]1`: the “hERG current change (%, negative = inhibition) at 10uM” value is given as 18.9%. Then `CCOC(=O)c1c[nH]c2c(C)cc(C)cc2c1=O`, with -0.349%; and `CCOC(=O)c1cnc2ccc(OC)cc2c1Nc1ccc2c(c1)OCCO2`, with 1.43%; and `COc1ccc(CNCCc2ccc(Cl)cc2)cc1OCc1ccccc1`, with -75.6%. As to `C[C@]12CC[C@H](O)C[C@@H]1CC[C@@H]1[C@@H]2CC[C@]2(C)C(=O)CC[C@@H]12`, the “hERG current change (%, negative = inhibition) at 10uM” value is -58.3%. The result for `O=C(NCc1ccccc1)[C@]1(C(F)(F)F)C[C@H](CCc2ccccc2)CCCO1` reads 3.84%. Then `COc1ccc(N2CCN(CCOc3ccc4c(C)cc(=O)oc4c3)CC2)cc1`, with -26.1%; and `CCN(CC)S(=O)(=O)c1cccc(NC(=O)c2cccc(S(=O)(=O)N3CCCC3)c2)c1`, with -80.8%. The result for `Cc1ccc[n+](Cc2ccc([N+](=O)[O-])cc2)c1.[Br-]` reads 27.1%; that for `CCOC(=O)N1CCN(C(=O)COC(=O)C2CCN(S(=O)(=O)c3ccc(C)c(C)c3)CC2)CC1`, -62.1%; that for `COc1ccc(NC(=O)C(=O)NCCN2CCN(C(=O)c3cccs3)CC2)cc1`, -45.1%. For the compound `CCC(C(=O)NC1CCCCCC1)n1nc(C)c2c(C)n(-c3ccccc3)nc2c1=O` (centres unmarked), the “hERG current change (%, negative = inhibition) at 10uM” value is recorded as -23.4%. Take `CC(C)Cc1nnc(NC(=O)CCC(=O)N2CCN(c3ccccc3)CC2)s1`: the “hERG current change (%, negative = inhibition) at 10uM” value amounted to 13.2%. With `C[C@]12CCC3C(CC[C@H]4CCCC[C@]34C)C1CC[C@@]2(O)CNCCO` (some centres unmarked), the “hERG current change (%, negative = inhibition) at 10uM” value is listed as 15.6%. `COc1ccc(NC(=O)N2CCN(S(C)(=O)=O)CC2)cc1OC`: the “hERG current change (%, negative = inhibition) at 10uM” value stood at -0.713%. The result for `COC(=O)CCC(=O)NC1CC(C)(C)Cc2c1cnn2-c1ccc(F)cc1` (centres unmarked) reads 4.42%; that for `Cc1ccc(-c2cc(C(=O)NC3CCN(Cc4ccccc4)CC3)c3ccccc3n2)cc1`, 7.42%. Turning to `O=C(Nc1ccc(Cl)cn1)c1cccc(S(=O)(=O)N2CCOCC2)c1`, the “hERG current change (%, negative = inhibition) at 10uM” value was -65.4%. Then `CCCC(=O)Nc1ccc(C(=O)N/N=C/c2cccnc2)cc1`, with -8.24%. The result for `COc1cccc(C(c2nnnn2Cc2ccccc2)N2CCN(C3CCCC3)CC2)c1OC.Cl` (centres unmarked) reads -32%; that for `COc1ccc(O)c(C(=O)c2cnc3c(c2)c(-c2ccc(F)cc2)c(C#N)c(=O)n3C)c1`, 12.6%. The result for `CCN1C(N(C)C)=NC[C@@H]1Cc1ccccc1` reads -1.57%.

Turning to `C=C1[C@@H](OC(C)=O)[C@]23C[C@@H]1[C@@H](OC(C)=O)CC2[C@]12C4C[C@H]3[C@H]1N(CC)C[C@]4(C)CC[C@@H]2O` (some centres unmarked), the “hERG current change (%, negative = inhibition) at 10uM” value amounted to -40.6%.

For `COc1cc(OC)c2c(-c3ccccc3)cc(=O)oc2c1C(CC(=O)N1CCOCC1)c1ccc2c(c1)OCO2` (centres unmarked), the “hERG current change (%, negative = inhibition) at 10uM” value amounted to 1.51%. With `O=C(Nc1ccccc1Cl)OC1CCCCC1`, the “hERG current change (%, negative = inhibition) at 10uM” value was 22.7%. For the compound `CN(C(=O)CS(=O)(=O)c1cn(CC(=O)N2CCOCC2)c2ccccc12)c1ccccc1`, the “hERG current change (%, negative = inhibition) at 10uM” value was 0.304%. The result for `CCCOC(=O)c1ccc(NC(=O)c2ccccc2OC)cc1` reads 4.44%.
